# From PubChem
# M1 PAM parental: counter-screen for M1 PAMs: effect in parental CHO-K1 cells; activation, % at 3 µM; ATP EC20, Fluo-8 calcium fluorescence; 0% at ATP EC20, 100% at ATP max; 360,000 compounds, 0.02% hits;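 active means activation above the run cutoff, the mean activation of all test compounds plus 3 SD, cut at about 40% in these data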;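 further: peak over basal fluorescence ratio in a 140 s read after ATP addition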
# M1 PAM: potentiates human M1 receptor response to acetylcholine; P11229; CHO-K1 hM1, Fluo-8 calcium fluorescence, ACh EC20; 0% = ACh EC20, 100% = maximal ACh; activation, % at 3 µM; 360,000 compounds, 0.088% hits; AID 588819; in the data active means activation above about 19%, passing the limit was not always enough
# Target sequence (P11229 whole entry, looked up): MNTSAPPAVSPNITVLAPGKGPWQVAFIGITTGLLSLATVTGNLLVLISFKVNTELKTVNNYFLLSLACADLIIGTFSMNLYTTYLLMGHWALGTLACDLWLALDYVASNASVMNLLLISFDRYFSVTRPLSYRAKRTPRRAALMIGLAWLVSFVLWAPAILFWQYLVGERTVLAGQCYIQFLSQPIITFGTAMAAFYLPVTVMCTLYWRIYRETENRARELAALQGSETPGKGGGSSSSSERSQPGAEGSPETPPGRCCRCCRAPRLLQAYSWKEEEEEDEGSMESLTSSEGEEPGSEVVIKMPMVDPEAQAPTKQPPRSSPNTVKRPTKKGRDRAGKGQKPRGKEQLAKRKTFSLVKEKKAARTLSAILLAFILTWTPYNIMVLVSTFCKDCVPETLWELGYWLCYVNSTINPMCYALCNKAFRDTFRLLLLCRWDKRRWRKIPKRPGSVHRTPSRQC
# CHRM1 agonist: agonists of human M1 muscarinic receptor; P11229; CHO-K1 hM1, Fluo-8 calcium fluorescence, agonist mode; 0% DMSO, 100% acetylcholine EC100; activation, % at 3 µM; 360,000 compounds, 0.33% hits; AID 588814;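 active means activation above the run's mean compound activation plus 3 SD, cut at about 16% in these data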;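 further: peak over basal fluorescence ratio within a 140 s kinetic read after compound addition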
# M1 ag parental: nonselective activator or artifact in parental CHO-K1 cells; 360,000 compounds, 0.48% hits; activation, % at 3 µM; Fluo-8 calcium fluorescence; scaled to maximal ATP response, vehicle zero; in the data active means activation above about 15%;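 further: untransfected CHO-K1 host cells lacking M1 receptor as counterscreen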
# CHO-K1 Ca antag: nonselective inhibitor or artifact in parental CHO-K1 cells | ATP-induced calcium, Fluo-8 fluorescence | inhibition, % at 3 µM | 360,000 compounds, 0.6% hits | AID 602250;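 active means inhibition above a per-plate cutoff, the plate's mean sample inhibition plus 3 SD, cut at about 24% in these data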;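 further: 0% = DMSO plus EC80 ATP and 100% = DMSO alone without ATP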
# CHRM1 antagonist: human CHRM1 antagonism | CHO-K1 hM1, Fluo-8 calcium fluorescence, ACh EC80 antagonist | P11229 | inhibition, % at 3 µM | 360,000 compounds, 1.3% hits | AID 588852;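 active means percent inhibition above its own plate's cutoff, namely the mean of that plate's compound wells plus 3 SD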;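 further: peak over basal fluorescence ratio during 140 s after agonist addition; 0% = ACh EC80 plus DMSO and 100% = DMSO alone without agonist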
# Starred values were filed as active, the others as inactive. Rows were chosen to be rich in hits. Some 2.3% of all compounds tested hit in one or more screens of this group.
SMILES,M1 PAM parental,M1 PAM,CHRM1 agonist,M1 ag parental,CHO-K1 Ca antag,CHRM1 antagonist
CCCCC(CC)C(=O)Nc1ncc([N+](=O)[O-])s1 (stereo not drawn),-3,-23,-3,8,26*,49*
O=C(c1cc2ccccc2o1)N1CCN(C/C=C/c2ccccc2)CC1,6,6,-2,3,-4,-10
Cc1cccc(NC(=O)CNC(=O)c2ccc(S(=O)(=O)NCc3ccco3)cc2)c1C,6,10,-1,1,-10,-12
COC(=O)c1oc2ccccc2c1NC(=O)c1ccccc1O,11,0,-4,3,1,-1
CSc1cccc(NC(=O)CC2Oc3ccccc3NC2=O)c1 (stereo not drawn),4,-2,-2,1,-15,4
Cc1ccccc1OCc1n(CC(=O)OC2CC(C)CCC2C(C)C)c2ccccc2[n+]1C (stereo not drawn),4,-33,-13,1,10,44*
CCCNCCC(c1ccco1)c1ccccc1OC (stereo not drawn),11,-26,-7,0,1,41*
CCOC(=O)C1CCN(C(=O)c2ccccc2NC(=O)C2=C(C)OCCS2)CC1,17,0,-2,1,-11,-5
Oc1cccc2oc(=S)[nH]c12,11,15,0,0,-13,-21
COc1cc(CC(=O)OCC(=O)c2ccc(F)cc2)cc(OC)c1OC,22,10,0,0,4,-7
CC(=O)Nc1ccc(NC(=O)c2csc([C@@H]3C[C@H](O)[C@@H](CO)O3)n2)cc1,12,2,-1,6,-5,-3
C#CCN(C[C@H]1[C@H](OC(=O)NCc2ccccc2)[C@H](OC(=O)NCc2ccccc2)C[C@@H](C(=O)OC)[C@H]1C(=O)OC)S(=O)(=O)c1ccc(C)cc1,-7,10,1,0,38*,-4
Cc1noc(C)c1S(=O)(=O)Nc1ccc(C(=O)N2CCN(c3cccc(Cl)c3)CC2)cc1,-10,-16,3,17*,1,17
O=C(C1CCN(c2nnc(-n3cccc3)s2)CC1)N1CCCCC1,13,-12,-5,1,-15,21
COc1cc(C2C(C#N)=C(N)N(c3ccc(F)cc3)C3=C2S(=O)(=O)CC3)ccc1O (stereo not drawn),14,-1,-6,1,1,-3
CSc1nc(C)c(C(=O)C[n+]2ccccc2)cc1C#N,16,-14,-7,0,-10,28*
O=C1COc2ccc(C(=O)CSc3nnc(NCc4ccccc4)s3)cc2N1,6,-3,1,17*,4,-1
CC1CN(C(=O)COC(=O)c2ccc(Cl)c(S(=O)(=O)N3CCCCC3)c2)CC(C)O1 (stereo not drawn),13,13,-10,20*,7,-10
O=C(O)c1cn(Cc2ccccc2)c2ccc(Cl)cc2c1=O,20,9,47*,1,-13,-8
CNS(=O)(=O)c1cccc(C(=O)OCC(=O)N2CC(C)OC(C)C2)c1 (stereo not drawn),22,8,-2,1,-13,-8
COCCN(C(=O)CSc1nc2ccccc2c(=O)n1C(C)COC)c1c(N)n(Cc2ccccc2)c(=O)[nH]c1=O (stereo not drawn),6,-22,-13,1,4,7
Cc1cccc(CNC(=O)c2cc(S(=O)(=O)N3CCOCC3)cn2C)c1,18,0,-1,0,0,7
Cc1ccc(OCC(=O)N2CC(C)CC(C)C2)c([N+](=O)[O-])n1 (stereo not drawn),-1,4,0,1,-3,-14
COc1ccc(NC(=O)C2(C)CCCN(C(C)=O)C2)cc1F (stereo not drawn),22,3,0,1,-18,-16
CCN1C(=O)/C(=C/c2ccc(N3CCCC3)cc2)NC1=S,-5,-25,57*,57*,49*,56*
SMILES,M1 PAM parental,M1 PAM,CHRM1 agonist,M1 ag parental,CHO-K1 Ca antag,CHRM1 antagonist
COc1ccc(C(=O)c2cn[nH]c2-c2cc(C)ccc2O)cc1,-15,-3,-2,6,-8,4
CN(CC(=O)Nc1cccc(F)c1)C(=O)Cc1n[nH]c(=O)c2ccccc12,13,-15,-3,0,-3,41*
Cc1ccc(S(=O)(=O)N2CCN(c3cc4c(cc3[N+](=O)[O-])n(C)c(=O)n4C)CC2)cc1,5,-22,0,8,-2,52*
CN(C)S(=O)(=O)c1cccc(NC(=O)c2ccc(S(=O)(=O)N3CCCCC3)cc2)c1,-6,-27,-5,4,5,27*
O=C(N/N=C/c1ccc(Cl)cc1)c1sccc1OCc1ccc(F)cc1,30,7,0,0,-8,-10
CC(=O)OC[C@]12CC[C@H]3[C@@](C)(CC[C@H]4C(C)(C)CCC[C@]34C)[C@@H]1CC(C1=CC(=O)OC1O)O2 (stereo partly drawn),8,0,-4,2,17,11
c1ccc(-c2nn3c(C4CCCCC4)nnc3s2)cc1,-7,3,1,-1,25*,-2
C/C=C\C=C/C(=O)Nc1cccc(C2=NOC3(C2)C[C@H](C(N)=O)N(C(=O)Cc2ccc([N+](=O)[O-])cc2)C3)c1 (stereo partly drawn),6,3,-4,0,-6,1
CC(C)c1ccc(CNc2ccc3c(c2)ncn3C)cc1,27,-14,-9,11,-11,34*
COc1ccc(-c2ccc(SCC(=O)N3CC(=O)Nc4ccccc43)nn2)cc1,16,-5,-5,2,-15,0
O=C(C[C@@H]1C/C=C\CC[C@H](Cc2ccc(F)cc2)C(=O)OC[C@@H]2CCCN2C1=O)N[C@H](CO)Cc1ccccc1,-10,-8,-7,3,8,7
CC1CCN(CCOc2cccc(Br)c2)CC1,24,-5,-9,2,-6,9
Cc1cc(C)nc(NC(=NCCc2c[nH]c3ccccc23)NC(=O)Nc2ccccc2)n1,16,-11,-5,3,8,21*
Cc1ccc(O)c([C@H](CCN(C(C)C)C(C)C)c2ccccc2)c1,-5,-27,-8,0,8,100*
CCOC(=O)C1=C(COC(=O)/C=C/c2ccccc2Cl)NC(=O)NC1C (stereo not drawn),-3,-4,0,3,0,9
COc1ccc(CCNCC(C)c2ccccc2)cc1 (stereo not drawn),5,-20,-9,1,-5,35*
Cc1ccccc1CN(C)CCc1ccccn1,1,8,-2,0,-9,-4
CCOC(=O)/C(=C\C=C1/Sc2ccccc2N1CC)C(C)=O,-2,-13,47*,38*,18,25
CC(=O)NCCc1nc2ccccc2n1Cc1cccc(C)c1,12,2,-6,1,-7,-6
COc1ccnc2c1c(=O)n(Cc1cccc(Cl)c1)c(=O)n2C,-7,4,-2,0,-9,-6
